Assay results reported in the supplement of paper PMC6992640.
Counter-ions that a name gives are not always drawn. ± gives the standard deviation of the averaged measurements.

Assays:
Test in all cases: cell viability (% of vehicle); higher = less cytotoxic
Settings in all cases: 10 µM; 72 h
[1] = tested on: HCI01 (cells of a triple-negative basal-like breast cancer xenograft)
[2] = tested on: HCI03 (cells of an ER-positive luminal breast cancer xenograft)
[3] = tested on: HCI09 (cells of a triple-negative luminal androgen receptor type breast cancer xenograft)
[4] = tested on: HCI11 (cells of an ER-positive luminal breast cancer xenograft)
[5] = tested on: HCI13 (cells of an ER-positive luminal breast cancer xenograft)
[6] = tested on: HCI16 (cells of a triple-negative basal-like breast cancer xenograft)
[7] = tested on: UCD52 (cells of a triple-negative basal-like breast cancer xenograft)
[8] = tested on: WHIM2 (cells of a triple-negative basal-like breast cancer xenograft)
[9] = tested on: WHIM30 (cells of a triple-negative basal-like breast cancer xenograft)
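Also: PDX cells carrying CMV promoter-driven luciferase, viability read as total photon flux per second by IVIS imaging following D-luciferin, vehicle control 0.1% DMSO.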

| SMILES | cell viability [1] | cell viability [2] | cell viability [3] | cell viability [4] | cell viability [5] | cell viability [6] | cell viability [7] | cell viability [8] | cell viability [9] |
| --- | --- | --- | --- | --- | --- | --- | --- | --- | --- |
| CCC(C)C(=O)OC1CCC=C2C=CC(C)C(CCC3CC(O)CC(=O)O3)C21 (stereo unspecified) [Mevastatin] | 129 ± 20 | 119 | 87.8 ± 22 | 120 | 92.7 ± 24 | 132 | 54.2 ± 10 | 86.8 ± 15 | 136 ± 4.6 |
| CC(C)(C)NCC(O)c1ccc(O)c(CO)c1.O=S(=O)(O)O (stereo unspecified) [Salbutamol Sulfate] | 103 ± 5.9 | 104 | 97.4 ± 19 | 90.5 | 106 ± 21 | 104 | 85.4 ± 4.9 | 92.9 ± 19 | 114 ± 6.2 |
| COc1cc2c(cc1OC)C(=O)C(CC1CCN(Cc3ccccc3)CC1)C2.Cl (stereo unspecified) [Donepezil HCl] | 137 ± 8.8 | 89.9 | 113 ± 5 | 106 | 152.6 ± 0.61 | 147 | 66.1 ± 6.9 | 86.1 ± 4 | 107 ± 14 |
| CCOC(=O)C1=C(C)NC(C)=C(C(=O)OCC)C1c1ccccc1C=CC(=O)OC(C)(C)C [Lacidipine] | 107.7 ± 0.7 | 98.1 | 86.5 ± 9.8 | 110 | 88.7 ± 2.9 | 85.7 | 77.1 ± 6.1 | 99.8 ± 1.2 | 133 ± 3.9 |
| CCCCCCCCCCCC(CC1OC(=O)C1CCCCCC)OC(=O)C(CC(C)C)NC=O (stereo unspecified) [Orlistat] | 126.7 ± 0.42 | 122 | 123 ± 42 | 110 | 97.6 ± 13 | 81.3 | 76.1 ± 1 | 79.1 ± 21 | 123 ± 6.8 |
| CCCNC1CCc2nc(N)sc2C1 (stereo unspecified) [Pramipexole] | 122 ± 25 | 111 | 113 ± 5.7 | 110 | 163 ± 2.5 | 151 | 114 ± 20 | 101.5 ± 0.41 | 100 ± 12 |
| Nc1nc(Cl)nc2c1ncn2C1OC(CO)C(O)C1F (stereo unspecified) [Clofarabine] | 162.3 ± 0.47 | 175 | 141 ± 70 | 126 | 180 ± 11 | 92.9 | 143 ± 24 |  | 128.5 ± 0.14 |
| Cc1cc(C2CCCCC2)n(O)c(=O)c1.NCCO [Ciclopirox ethanolamine] | 113 ± 52 | 60.3 | 31.7 ± 9.4 | 69.4 | 59.3 ± 3.2 | 123 | 63.4 ± 8.2 |  | 86.4 ± 7 |
| CCOC(=O)C1OC1C(=O)NC(CC(C)C)C(=O)NCCC(C)C (stereo unspecified) | 108 ± 6.8 | 118 | 97.6 ± 1.9 | 91.9 | 165 ± 7.1 | 70.3 | 97.4 ± 3.2 | 105 ± 38 | 99.6 ± 12 |
| CS(=O)(=O)N1CCN(Cc2cc3nc(-c4cccc5[nH]ncc45)nc(N4CCOCC4)c3s2)CC1 | 190 ± 66 | 94.8 | 89.23 ± 0.75 | 114 | 90.7 ± 3.3 |  | 88.5 ± 15 | 63.7 ± 3.2 |  |
| CC(Cc1cc2c(c(C(N)=O)c1)N(CCCO)CC2)NCCOc1ccccc1OCC(F)(F)F (stereo unspecified) [Silodosin] | 103 ± 7.4 | 99.5 | 106 ± 39 | 127 | 96.6 ± 16 | 117 | 82.5 ± 14 | 98 ± 21 | 94.2 ± 6.5 |
| O=C(NCCO[N+](=O)[O-])c1cccnc1 [Nicorandil] | 81.9 ± 59 | 135 | 93.1 ± 9.9 | 89.3 | 151 ± 28 | 113 | 82.6 ± 8.1 | 120 ± 9.5 | 127 ± 5.8 |
| CCCCCN(C)CCC(O)(P(=O)([O-])O)P(=O)(O)O.O.[Na+] [Ibandronate sodium] | 113 ± 30 | 93.2 | 107 ± 19 | 101 | 126 ± 20 | 138 | 115 ± 5.5 | 130 ± 14 | 128 ± 22 |
| COc1cc(Nc2ncc(F)c(Nc3ccc4c(n3)N(COP(=O)([O-])[O-])C(=O)C(C)(C)O4)n2)cc(OC)c1OC.[Na+].[Na+] [R788 disodium] | 86.4 ± 12 | 76.8 | 95.4 ± 11 | 86.8 | 86.4 ± 11 | 64.5 | 58 ± 4 | 79.4 ± 16 | 91.9 ± 3.2 |
| CS(=O)(=O)OCCCCOS(C)(=O)=O [Busulfan] | 99.951 ± 0.028 | 115 | 117 ± 7.2 | 105 | 109 ± 4.9 | 108 | 81.4 ± 3.8 | 97.6 ± 4 | 143 ± 10 |
| CC1COc2c(N3CCN(C)CC3)c(F)cc3c(=O)c(C(=O)O)cn1c23 (stereo unspecified) [Ofloxacin] | 123 ± 23 | 173 | 135 ± 18 | 86.6 | 186 ± 11 | 133 | 138.6 ± 1 |  | 159 ± 11 |
| C=C[C@]1(C)C[C@@H](OC(=O)CSC(C)(C)CNC(=O)[C@H](N)C(C)C)[C@]2(C)[C@H](C)CC[C@]3(CCC(=O)[C@H]32)[C@@H](C)[C@@H]1O [Valnemulin HCl] | 90.1 ± 7.2 | 107 | 66 ± 3.6 | 91.8 | 63.2 ± 0.68 | 120 | 78.3 ± 4.9 | 102 ± 20 | 114 ± 3 |
| CS(=O)(=O)O.Cc1ccc(NC(=O)c2ccc(CN3CCN(C)CC3)cc2)cc1Nc1nccc(-c2cccnc2)n1 [Imatinib Mesylate (STI571)] | 157 ± 24 | 86.7 | 67.7 ± 12 | 69.7 | 91.3 ± 11 | 99 | 67.8 ± 1.8 | 88.9 ± 6.2 | 114 ± 18 |
| CC(C)(O)c1ccccc1CCC(SCC1(CC(=O)[O-])CC1)c1cccc(C=Cc2ccc3ccc(Cl)cc3n2)c1.[Na+] (stereo unspecified) [Montelukast Sodium] | 41.5 ± 20 | 169 | 83.3 ± 85 | 103 | 45.5 ± 6.3 | 165 |  | 50.8 ± 12 | 156.57 ± 0.11 |
| CCN1CCCC1CNC(=O)c1cc(S(=O)(=O)CC)c(N)cc1OC (stereo unspecified) [Amisulpride] | 189 ± 32 | 126 | 108 ± 14 | 100 | 82.7 ± 0.84 | 159 | 116 ± 15 | 122 ± 4 | 139 ± 2.1 |
| NC(=O)N1CCC(CC(=O)N2CCC(C3c4ncc(Br)cc4CCc4cc(Cl)cc(Br)c43)CC2)CC1 (stereo unspecified) [Lonafarnib] | 72.5 ± 68 | 121 | 12.8 ± 2.5 | 163 | 43.2 ± 17 | 170 |  | 126 ± 12 | 115 ± 7.2 |
| COCCc1ccc(OCC(O)CNC(C)C)cc1.COCCc1ccc(OCC(O)CNC(C)C)cc1.O=C(O)C(O)C(O)C(=O)O (stereo unspecified) [Metoprolol Tartrate] | 126 ± 15 | 111 | 112 ± 13 | 95 | 81.4 ± 14 | 112 | 88.1 ± 13 | 94.4 ± 13 | 107 ± 2.7 |
